In the library only some 1.7% were active in any assay of this set; here they are far more common.
GLP-1R agonist: qHTS of GLP-1 Receptor Agonists; HEK293 GLP-1R CRE-luciferase, luminescence, 4-6 h; cells express a hypersensitive GLP-1R form; 380,000 compounds, 0.007% hits; Potency, µM (top dose mostly 45.6 µM), inactives show at the top dose activation, actives largely listed as activators; also: potency is read from the fitted curve at half-maximal effect; % of control where 0% means no effect
Target sequence (P43220 whole entry, looked up): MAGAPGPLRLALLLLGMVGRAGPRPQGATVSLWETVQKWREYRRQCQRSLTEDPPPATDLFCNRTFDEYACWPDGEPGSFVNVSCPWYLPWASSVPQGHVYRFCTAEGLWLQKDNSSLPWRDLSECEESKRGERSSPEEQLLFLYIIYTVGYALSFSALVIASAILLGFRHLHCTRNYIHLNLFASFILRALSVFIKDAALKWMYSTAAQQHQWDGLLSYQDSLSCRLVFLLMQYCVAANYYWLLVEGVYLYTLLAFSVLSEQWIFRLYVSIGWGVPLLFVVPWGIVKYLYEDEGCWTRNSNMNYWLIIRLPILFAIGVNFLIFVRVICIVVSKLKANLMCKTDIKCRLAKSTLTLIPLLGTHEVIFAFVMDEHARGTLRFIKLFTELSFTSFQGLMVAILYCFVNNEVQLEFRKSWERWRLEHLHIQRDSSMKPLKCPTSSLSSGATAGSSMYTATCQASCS
Pin1 inh: qHTS Assay to Find Inhibitors of Pin1. Peptidyl-prolyl cis-trans isomerase NIMA-interacting 1 (Homo sapiens), Q13526. AID 504891, 2011. Pin1 FP peptide displacement, HiFluor488, 10 min. Potency, µM (top dose mostly 115 µM), for the others: at the highest dose activity, negative = inhibition, hits mostly inhibitors. 390,000 compounds, 0.009% hits; active = well fitted inhibition curve with a large enough effect in the polarisation, with a control signal flat, not every such curve was filed as active; inconclusive = small, poorly fitted or top-dose-only effect, or effect the other way, or a change in a side signal; inactive = no such curve, though single readings can be large or run the other way; the % refers to the polarisation; also: potency is read from the fitted curve at half-maximal effect; % is scaled to controls: 0 for no effect and ±100 for the full control effect
Target sequence (Q13526 whole entry, looked up): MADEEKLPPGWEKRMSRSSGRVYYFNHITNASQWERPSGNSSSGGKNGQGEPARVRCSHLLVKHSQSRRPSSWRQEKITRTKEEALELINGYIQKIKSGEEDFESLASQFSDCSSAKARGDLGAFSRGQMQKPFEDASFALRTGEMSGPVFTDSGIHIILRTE
GLP1R cytotox: qHTS of GLP-1 Receptor Inverse Agonists: Cytotox Screen; HEK293 cAMP-luciferase reporter cells, luminescence, 24 h; Potency, µM (top dose mostly 38.3 µM), for inactives: top-dose activity change, negative = inhibition, hits mostly inhibitors; 410,000 compounds, 0.13% hits;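 also: loss of luciferase light is scored as toxicity; potency is read from the fitted curve at half-maximal effect; % is scaled to controls: 0 for no effect and ±100 for the full control effect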
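MLSMR compounds, 24 hr on cells at 37 deg C/5% CO2; luminescence after luciferase reagent (12 min RT). Inhibition counted as the undesired cytotoxic outcome.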
miR-21 act: qHTS Assay for Modulators of miRNAs and/orActivators of miR-21 | HeLa miR-21 FLuc reporter, luciferase, 48 h | Potency, µM (titrated, usually from 38.3 µM), for the others: at the highest dose activity change, positive = activation, usual class: activators | 340,000 tested, under 10 active | AID 2288, 2010;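 also: % of control where 0% means no effect; miR-21 action dims this reporter so a rising signal means less miR-21 action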
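HeLa miR-21-FLuc reporter line, endogenous miR-21; 2000 cells/well in DMEM/10% FBS; compound titration up to ~40uM final, 48 h, 37 degree Celsius; luciferase detection reagent, 15 min lysis, CCD luminescence.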
GLP-1R inv ag: qHTS of GLP-1 Receptor Inverse Agonists (Inhibition Mode). HEK293 GLP-1R CRE-luciferase, luminescence, 24 h; GLP-1R form is constitutively active. Potency, µM (highest dose often 38.3 µM), for the others: top-dose activity change, negative = inhibition, most hits filed as inhibitors. 410,000 compounds, 1.6% hits. Glucagon-like peptide 1 receptor (Homo sapiens), P43220; also: potency is read from the fitted curve at half-maximal effect; % is scaled to controls: 0 for no effect and ±100 for the full control effect; nearly all actives have a fitted effect of over 55% in size
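HEK293 cells stably co-expressing constitutively active GLP-1R and a cAMP-responsive luciferase reporter were seeded in DMEM with 10% Nu serum, given compounds after 12 h, and incubated 24 h at 37 deg C. Luminescence was then read.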
PTHR1 ag: qHTS for PTHR1 Agonists: Primary Screen. Parathyroid hormone/parathyroid hormone-related peptide receptor (Homo sapiens), Q03431. HEK293 GP2 PTHR1 cells, GloSensor cAMP luminescence, 1 h. Potency, µM (doses to about 115 µM), for the others: at the highest dose activation, most hits filed as activators. 410,000 compounds, 0.075% hits; also: potency is read from the fitted curve at half-maximal effect; nearly all actives have a fitted effect of over 55% in size
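HEK-293-derived GP2 cells expressing PTHR1 and a GloSensor cAMP reporter, 3,000/well, plated overnight, given luciferin plus IBMX (each 0.5 mM as added) for 1 h at 37 °C, then compound for 1 h at 37 °C. Luminescence was read after 15 min at room temperature.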
Numbers without * were called inactive; i = inactive; ? = inconclusive; · = not tested or not shown; [ ] = remark or other dose. Unless noted, calls follow the shape of the dose curve; as a rule, active = well fitted curve in the direction sought with a large enough effect; inconclusive = small, poorly fitted or top-dose-only effect, or another doubt; inactive = no such curve, though single readings can be large; an effect the other way counts as inactive or inconclusive.

SMILES | GLP-1R agonist | Pin1 inh | GLP1R cytotox | miR-21 act | GLP-1R inv ag | PTHR1 ag
COc1cccc(C(=O)NCC(C)(C)SCc2ccc(F)cc2)c1 | 12% | -1% | 0% | -5% | 11µM* | i
Cc1c(C(=O)NC(C)c2ccccc2)sc2ncnc(N(C)C3CCCCC3)c12 (stereo not given) | · | -1% | 7% | 18% | 11µM* | i
CC(NC(=O)c1ccccc1Br)c1ccc2c(c1)CCCC2 (stereo not given) | -9% | 1% | 6% | 3% | ? | i
Nc1cccc(S(=O)(=O)N2CCN(S(=O)(=O)c3c(F)cccc3F)CC2)c1 | · | -3% | · | · | · | ·
CCn1c(=O)c(C(=O)CN(C)Cc2ccc(F)cc2)c(N)n(Cc2ccccc2)c1=O | -1% | 0% | -17% | 0% | 8.9µM* | i
Cc1c(C(=O)Nc2ccccc2F)sc2ncnc(N(C)C3CCCCC3)c12 | · | ? | 1% | 4% | -13% | i
O=C(CN1C(=O)CSc2ccc(S(=O)(=O)N3CCCCC3)cc21)NCc1ccccc1Cl | -4% | 12% | -18% | 5% | 2.5µM* | i
O=C(CNC(=O)C1CCCC1)OC(C(=O)Nc1cc(C(F)(F)F)ccc1Cl)c1ccccc1 (stereo not given) | · | 0% | · | · | · | ·
Cc1cccc(N2CCN(C(=O)C3CCCN(S(=O)(=O)c4ccc(Br)s4)C3)CC2)c1C (stereo not given) | · | 19% | -13% | ? | ? | -28%
Cc1cc2c(s1)c1cnn(Cc3ccc4ccccc4c3)c(=O)c1n2C | · | -3% | · | · | · | ·
CC1CCN(S(=O)(=O)c2ccc3c(c2)N(CC(=O)NCc2ccccc2Cl)C(=O)CS3)CC1 | · | 7% | 1% | 16% | ? | -21%
COc1ccc(-c2cc(-c3ccc(C)cc3)n[nH]2)c(O)c1 | 11% | -2% | -19% | -47% | ? | -78%
CCOC(=O)N1CCN(/[N+]([O-])=N/Oc2ccc([N+](=O)[O-])cc2[N+](=O)[O-])CC1 | · | 2% | · | · | · | ·
CCCCCCc1ccc(N2C[C@H](CCCCC)[C@@H](CC(=O)NCc3ccccc3)C2=O)cc1 | -4% | -3% | 6% | 0% | 4.5µM* | -37%
CC(C)Cn1cc(C(=O)N2CCN(c3cccc(Cl)c3)CC2)c2c3ccccc3n(C)c2c1=O | · | 2% | -17% | ? | 10µM* | i
Cc1ccc(Cl)cc1N1CCN(CC(=O)Nc2ccc(CN3CCCCC3)cc2)CC1 | -12% | 3% | ? | -4% | 11µM* | -19%[57.5 µM]
CN(C(=O)COc1ccc(Cl)cc1Br)C1CCCCC1 | 11% | 12% | -9% | -42% | ? | -2%
CN1CCc2c(sc3c2C(=O)NC(c2cn(Cc4ccccc4)c4ccccc24)N3)C1 (stereo not given) | -3% | ? | 163% | 3% | 4µM* | -6%
CC(C)NC(=S)N/N=C/c1c[nH]c2ccccc12 | 21% | 0% | 10µM* | -46% | ? | -13%
Cc1nc(NC(=O)C(C)(C)C)sc1-c1nc(N)sc1-n1cc(-c2ccccc2)nn1 | 4% | · | 2% | · | 25% | i
Cc1nc(SC2CC(=O)N(c3cc(Cl)cc(Cl)c3)C2=O)nc2c1CCCC2 (stereo not given) | 0% | 46% | ? | -4% | ? | -8%[57.5 µM]
Cc1ccc(-c2ccc(/C=C3\SC(N4CCOCC4)=NC3=O)o2)cc1 | 5% | ? | 71% | 0% | 4.5µM* | -6%
Cc1ccc(C)c(N2CCN(C(=O)c3ccc4[nH]c(C)c(C)c4c3)CC2)c1 | · | 18% | -27% | 18% | 7.9µM* | i
CN(C)c1ccc(/C=C/c2c([N+](=O)[O-])c(=O)n(C)c(=O)n2C)cc1 | -1% | -2% | -23% | -8% | -12% | -36%
NC(=S)NN=C1CCCCCCCCCC1 | -3% | -3% | ? | · | ? | -4%
SMILES | GLP-1R agonist | Pin1 inh | GLP1R cytotox | miR-21 act | GLP-1R inv ag | PTHR1 ag
CCSc1nc(C)cc(C)c1S(=O)(=O)c1ccccc1C | -27% | 5% | -3% | 1% | 8.9µM* | -30%[57.5 µM]
COc1ccc(/C(C)=N/NC(=S)NCCc2ccccc2)c(O)c1 | 8% | 0% | ? | 3% | 2µM* | -1%
C[N+]1(C)CCC(OC(=O)CC(O)(c2ccccc2)C2CCCC2)C1 (stereo not given) | -4% | · | · | · | · | ·
CCOc1ccc(C2c3c(-c4ccc(C)cc4)n[nH]c3C(=O)N2c2ccc(Cl)cc2)cc1 (stereo not given) | -9% | 8% | ? | -10% | 10µM* | -44%
CCOC(=O)N1CCC(NC(=O)c2cnn(-c3cccc(F)c3)c2-n2cccc2)CC1 | · | -6% | 3% | 1% | 3% | -29%
Cc1ccc(OCC(=O)Oc2c(C)cccc2C)cc1 | -5% | -1% | 3% | -8% | -2% | -41%
O=C(NCCc1csc2nc(-c3cccc(F)c3)nn12)c1ccc(Br)o1 | · | 0% | -1% | 7% | -16% | -11%
COc1ccc(Nc2ncc(C(=O)N3CCN(c4cccc(Cl)c4)CC3)c3ccccc23)cc1 | -2% | 3% | 7% | ? | 8.9µM* | -23%
c1ccc(CN2CCN(CCOCCOc3cccc4ccccc34)CC2)cc1 | 0% | -3% | ? | 4% | 7.9µM* | -15%
COc1cccc(C(=O)CC2(O)C(=O)Nc3ccc(Cl)cc32)c1 (stereo not given) | · | -8% | 0% | 18% | -5% | i
Cc1ccc(-c2c(C3C4C=CCCC4(C)C(=O)N3Cc3ccccc3)ccc3ccccc23)cc1 (stereo not given) | · | -2% | · | · | · | ·
CC(C)(C)c1cc(C(=O)N/N=C/c2ccc(O)cc2)n(-c2ccccc2)n1 | -4% | -1% | 9% | -2% | 2µM* | -41%
CONC(=O)C[C@@H](C#N)NC(=O)[C@@H]1CCCN1C(=O)[C@@H](NC(=O)c1ccc(N)c(Cl)c1)C(C)(C)C | · | -6% | · | · | · | ·
CC1CCN(c2ccccc2NC(=S)NC(=O)c2ccco2)CC1 | 3% | 2% | ? | · | 10µM* | i
Oc1ccccc1Nc1nc(NCc2ccco2)c2ccccc2n1 | -1% | 0% | -33% | 29% | ? | i
O=S1(=O)N=C(Sc2cccc3cccnc23)c2ccccc21 | · | -6% | · | · | · | ·
CCN(CC)c1ccc(NC(=O)CN2CCN(c3ccc(F)cc3)CC2)cc1 | -1% | 8% | -3% | -4% | 10µM* | -14%

Bioassay records (PubChem BioAssay)
